From paper PMC7862700, “An all-to-all approach to the identification of sequence-specific readers for epigenetic DNA modifications on cytosine”

How the values were obtained:
Test in all cases: DAPPL (digital affinity profiling via proximity ligation, sequencing); 10 mM Tris-HCl pH 7.5, 50 mM NaCl, 1 mM DTT, 4% glycerol, room temperature, 30 min; GST-TFs on glutathione beads, 16-mer random dsDNA library, 0.1% formaldehyde crosslink after washing; high values mean tight binding
[1] = biological target: T1, FLI1 (Homo sapiens, UniProt Q01543 1-452); details: protein: recombinant; tags: N-terminal GST; dsDNA, one strand shown
T1 sequence: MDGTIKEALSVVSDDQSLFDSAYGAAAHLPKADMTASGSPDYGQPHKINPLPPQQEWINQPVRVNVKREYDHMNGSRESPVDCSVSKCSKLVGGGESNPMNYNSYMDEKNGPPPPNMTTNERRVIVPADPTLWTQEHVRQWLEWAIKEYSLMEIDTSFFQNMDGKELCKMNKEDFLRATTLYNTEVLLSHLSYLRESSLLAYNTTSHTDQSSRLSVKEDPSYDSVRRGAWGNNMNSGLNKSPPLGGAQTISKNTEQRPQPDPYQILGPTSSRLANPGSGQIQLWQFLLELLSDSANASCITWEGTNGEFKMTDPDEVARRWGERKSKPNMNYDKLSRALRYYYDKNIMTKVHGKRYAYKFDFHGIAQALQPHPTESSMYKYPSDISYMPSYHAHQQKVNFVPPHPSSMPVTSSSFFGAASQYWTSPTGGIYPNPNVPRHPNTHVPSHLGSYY
Outline: (§1)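 After expression in yeast as GST fusions, human transcription factors were bound to glutathione beads, DNA-barcoded and mixed with a tag-only sample. The pools were incubated with 200 nmole of a 16-mer random double-stranded DNA library in Tris/NaCl/DTT/glycerol buffer (30 min, room temperature), washed and crosslinked with 0.1% formaldehyde. Proximity ligation with BsaI/T4 ligase ran for 1 h at 37 °C, before PCR amplification and sequencing on an Illumina NextSeq500. Binding signal is a hexamer's read frequency for a factor divided by its frequency for the tag-only sample.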

[2] = biological target: T2, ELK1 (Homo sapiens, UniProt P19419 1-428); details: protein: recombinant; tags: N-terminal GST; dsDNA, one strand shown
T2 sequence: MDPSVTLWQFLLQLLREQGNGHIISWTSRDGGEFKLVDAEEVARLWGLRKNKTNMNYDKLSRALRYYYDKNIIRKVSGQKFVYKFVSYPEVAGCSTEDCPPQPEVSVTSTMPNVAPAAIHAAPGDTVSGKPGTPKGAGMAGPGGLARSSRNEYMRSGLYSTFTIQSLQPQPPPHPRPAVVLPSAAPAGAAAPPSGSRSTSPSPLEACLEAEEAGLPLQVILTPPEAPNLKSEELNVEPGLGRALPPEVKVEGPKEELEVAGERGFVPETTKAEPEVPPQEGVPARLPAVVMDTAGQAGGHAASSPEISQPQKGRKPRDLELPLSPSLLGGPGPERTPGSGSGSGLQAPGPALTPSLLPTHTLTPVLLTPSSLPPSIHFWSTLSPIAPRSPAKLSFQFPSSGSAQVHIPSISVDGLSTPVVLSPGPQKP
Outline: as §1

[3] = biological target: T3, GABPA (Homo sapiens, UniProt Q06546 1-454); details: protein: recombinant; tags: N-terminal GST; dsDNA, one strand shown
T3 sequence: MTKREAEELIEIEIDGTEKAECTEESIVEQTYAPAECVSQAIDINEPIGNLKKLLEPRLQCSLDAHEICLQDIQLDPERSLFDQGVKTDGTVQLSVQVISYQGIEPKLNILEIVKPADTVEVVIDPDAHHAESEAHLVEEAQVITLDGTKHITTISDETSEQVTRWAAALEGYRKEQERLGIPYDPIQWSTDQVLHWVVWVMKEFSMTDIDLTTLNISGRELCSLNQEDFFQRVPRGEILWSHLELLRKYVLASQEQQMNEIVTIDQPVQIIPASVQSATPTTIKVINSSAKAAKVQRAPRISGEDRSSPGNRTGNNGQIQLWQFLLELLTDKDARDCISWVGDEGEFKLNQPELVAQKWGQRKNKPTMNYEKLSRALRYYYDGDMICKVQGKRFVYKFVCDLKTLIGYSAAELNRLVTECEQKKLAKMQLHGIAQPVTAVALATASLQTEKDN
Outline: as §1

[4] = biological target: T4, ERG (Homo sapiens, UniProt P11308 1-479); details: protein: recombinant; tags: N-terminal GST; dsDNA, one strand shown
T4 sequence: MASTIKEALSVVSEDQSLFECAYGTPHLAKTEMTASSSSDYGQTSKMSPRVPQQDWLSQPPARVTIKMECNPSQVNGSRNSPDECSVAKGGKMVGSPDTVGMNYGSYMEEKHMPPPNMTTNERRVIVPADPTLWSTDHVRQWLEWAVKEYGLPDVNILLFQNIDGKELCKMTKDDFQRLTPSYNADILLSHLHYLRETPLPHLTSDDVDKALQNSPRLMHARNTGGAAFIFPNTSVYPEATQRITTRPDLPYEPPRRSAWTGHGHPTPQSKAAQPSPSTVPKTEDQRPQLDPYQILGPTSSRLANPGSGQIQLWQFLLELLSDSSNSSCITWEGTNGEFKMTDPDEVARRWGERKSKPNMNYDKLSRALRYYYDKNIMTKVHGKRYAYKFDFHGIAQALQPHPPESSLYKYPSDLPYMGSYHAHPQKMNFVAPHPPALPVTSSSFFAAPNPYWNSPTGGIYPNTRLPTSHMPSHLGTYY
Outline: as §1

[5] = biological target: ELF1 (Homo sapiens, UniProt P32519 1-619); details: protein: recombinant; tags: N-terminal GST; dsDNA, one strand shown
Sequence of ELF1 (P32519 whole entry): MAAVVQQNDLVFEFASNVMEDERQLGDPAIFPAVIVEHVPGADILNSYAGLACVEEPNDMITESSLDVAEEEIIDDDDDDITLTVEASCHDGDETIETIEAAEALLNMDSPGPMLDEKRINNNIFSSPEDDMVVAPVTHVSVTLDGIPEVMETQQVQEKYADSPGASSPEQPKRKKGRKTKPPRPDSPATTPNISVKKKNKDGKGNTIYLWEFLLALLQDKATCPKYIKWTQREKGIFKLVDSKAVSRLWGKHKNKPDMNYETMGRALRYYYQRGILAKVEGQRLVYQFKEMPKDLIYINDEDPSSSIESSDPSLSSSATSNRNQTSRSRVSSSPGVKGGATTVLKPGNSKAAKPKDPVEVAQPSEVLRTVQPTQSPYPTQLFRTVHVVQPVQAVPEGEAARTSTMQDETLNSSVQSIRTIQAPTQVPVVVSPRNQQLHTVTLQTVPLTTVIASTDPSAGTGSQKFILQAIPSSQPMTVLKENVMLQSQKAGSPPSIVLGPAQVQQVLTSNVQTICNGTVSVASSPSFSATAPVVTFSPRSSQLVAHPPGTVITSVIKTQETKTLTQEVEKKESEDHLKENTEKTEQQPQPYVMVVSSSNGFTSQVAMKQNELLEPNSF
Outline: as §1

[6] = biological target: T5, EHF (Homo sapiens, UniProt Q9NZC4 1-300); details: protein: recombinant; tags: N-terminal GST; dsDNA, one strand shown
T5 sequence: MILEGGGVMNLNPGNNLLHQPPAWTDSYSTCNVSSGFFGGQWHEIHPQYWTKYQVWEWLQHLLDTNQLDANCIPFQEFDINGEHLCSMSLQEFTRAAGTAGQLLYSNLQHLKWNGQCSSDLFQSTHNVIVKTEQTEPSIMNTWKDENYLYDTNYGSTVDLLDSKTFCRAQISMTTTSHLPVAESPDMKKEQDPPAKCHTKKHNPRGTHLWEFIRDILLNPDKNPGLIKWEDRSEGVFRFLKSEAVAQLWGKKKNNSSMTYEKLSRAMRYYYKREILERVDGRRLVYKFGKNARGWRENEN
Outline: as §1

[7] = biological target: SPI1 (Homo sapiens, UniProt P17947 1-270); details: protein: recombinant; tags: N-terminal GST; dsDNA, one strand shown
Outline: as §1

[8] = biological target: SPIB (Homo sapiens, UniProt Q01892 1-262); details: protein: recombinant; tags: N-terminal GST; dsDNA, one strand shown
Sequence of SPIB (Q01892 whole entry): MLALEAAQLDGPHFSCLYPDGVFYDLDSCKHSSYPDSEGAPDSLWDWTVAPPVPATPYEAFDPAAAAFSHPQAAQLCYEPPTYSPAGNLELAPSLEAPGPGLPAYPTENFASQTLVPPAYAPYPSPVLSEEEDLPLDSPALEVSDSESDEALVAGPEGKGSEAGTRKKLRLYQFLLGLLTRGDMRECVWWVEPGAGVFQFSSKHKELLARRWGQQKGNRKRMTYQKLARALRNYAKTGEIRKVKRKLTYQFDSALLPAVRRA
Outline: as §1

[9] = biological target: T6, ELK3 (Homo sapiens, UniProt P41970 1-407); details: protein: recombinant; tags: N-terminal GST; dsDNA, one strand shown
T6 sequence: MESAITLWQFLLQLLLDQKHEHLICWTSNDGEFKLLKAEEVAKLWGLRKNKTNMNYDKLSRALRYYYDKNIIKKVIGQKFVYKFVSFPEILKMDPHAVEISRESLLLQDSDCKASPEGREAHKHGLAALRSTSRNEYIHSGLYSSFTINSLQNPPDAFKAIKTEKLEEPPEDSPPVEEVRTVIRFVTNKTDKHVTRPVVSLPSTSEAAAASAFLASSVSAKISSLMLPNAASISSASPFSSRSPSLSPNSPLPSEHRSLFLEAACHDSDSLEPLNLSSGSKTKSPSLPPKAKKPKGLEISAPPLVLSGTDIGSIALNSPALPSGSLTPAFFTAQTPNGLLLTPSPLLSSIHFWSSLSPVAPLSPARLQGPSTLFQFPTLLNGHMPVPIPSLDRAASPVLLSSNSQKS
Outline: as §1

[10] = biological target: T7, FEV (Homo sapiens, UniProt Q99581 1-238); details: protein: recombinant; tags: N-terminal GST; dsDNA, one strand shown
T7 sequence: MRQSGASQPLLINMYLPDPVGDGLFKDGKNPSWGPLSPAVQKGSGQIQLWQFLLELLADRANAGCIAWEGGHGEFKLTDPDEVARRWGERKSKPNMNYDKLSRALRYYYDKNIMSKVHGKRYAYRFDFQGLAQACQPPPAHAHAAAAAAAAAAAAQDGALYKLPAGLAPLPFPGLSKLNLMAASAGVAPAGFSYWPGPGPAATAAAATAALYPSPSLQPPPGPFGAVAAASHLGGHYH
Outline: as §1

[11] = biological target: ETV5 (Homo sapiens, UniProt P41161 1-510); details: protein: recombinant; tags: N-terminal GST; dsDNA, one strand shown
Sequence of ETV5 (P41161 whole entry): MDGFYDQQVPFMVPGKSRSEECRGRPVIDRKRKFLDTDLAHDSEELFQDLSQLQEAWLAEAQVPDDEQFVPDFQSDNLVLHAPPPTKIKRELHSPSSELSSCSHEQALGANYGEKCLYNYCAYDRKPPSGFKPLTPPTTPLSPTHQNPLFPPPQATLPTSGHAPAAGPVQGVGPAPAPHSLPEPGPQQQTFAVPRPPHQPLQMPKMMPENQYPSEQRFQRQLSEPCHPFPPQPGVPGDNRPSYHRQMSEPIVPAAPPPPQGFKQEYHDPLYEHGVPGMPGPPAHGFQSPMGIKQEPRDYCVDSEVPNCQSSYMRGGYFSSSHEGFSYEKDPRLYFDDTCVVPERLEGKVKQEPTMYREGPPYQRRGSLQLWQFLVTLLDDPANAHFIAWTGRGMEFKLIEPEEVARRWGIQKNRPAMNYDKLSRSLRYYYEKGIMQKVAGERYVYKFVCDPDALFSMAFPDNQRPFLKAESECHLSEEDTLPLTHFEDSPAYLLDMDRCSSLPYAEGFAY
Outline: as §1

[12] = biological target: HSF1 (Homo sapiens, UniProt Q00613 1-529); details: protein: recombinant; tags: N-terminal GST; chain copies: 3; dsDNA, one strand shown
Sequence of HSF1 (Q00613 whole entry): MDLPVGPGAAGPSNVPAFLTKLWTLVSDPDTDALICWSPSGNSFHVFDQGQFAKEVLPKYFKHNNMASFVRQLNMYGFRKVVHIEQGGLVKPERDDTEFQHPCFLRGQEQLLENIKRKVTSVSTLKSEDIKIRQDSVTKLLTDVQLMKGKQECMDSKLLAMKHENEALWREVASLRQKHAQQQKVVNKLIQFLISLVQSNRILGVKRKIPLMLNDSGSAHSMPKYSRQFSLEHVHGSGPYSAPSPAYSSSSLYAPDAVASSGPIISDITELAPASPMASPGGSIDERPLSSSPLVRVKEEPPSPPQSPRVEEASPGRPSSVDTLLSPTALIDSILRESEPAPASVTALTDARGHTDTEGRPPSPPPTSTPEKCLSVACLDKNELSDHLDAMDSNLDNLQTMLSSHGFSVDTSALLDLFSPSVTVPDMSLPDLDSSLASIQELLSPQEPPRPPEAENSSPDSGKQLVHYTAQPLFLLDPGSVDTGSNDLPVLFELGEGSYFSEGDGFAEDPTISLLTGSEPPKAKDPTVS
Outline: as §1

[13] = biological target: T8, SPIC (Homo sapiens, UniProt Q8N5J4 1-248); details: protein: recombinant; tags: N-terminal GST; dsDNA, one strand shown
T8 sequence: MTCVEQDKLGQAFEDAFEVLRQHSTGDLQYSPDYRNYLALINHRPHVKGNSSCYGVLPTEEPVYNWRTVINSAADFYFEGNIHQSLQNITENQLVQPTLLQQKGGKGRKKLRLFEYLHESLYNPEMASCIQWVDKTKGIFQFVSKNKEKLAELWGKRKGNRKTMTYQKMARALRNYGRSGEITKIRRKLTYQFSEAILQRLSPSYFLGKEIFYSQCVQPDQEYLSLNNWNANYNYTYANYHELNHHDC
Outline: as §1

[14] = biological target: ELF4 (Homo sapiens, UniProt Q99607 1-663); details: protein: recombinant; tags: N-terminal GST; dsDNA, one strand shown
Sequence of ELF4 (Q99607 whole entry): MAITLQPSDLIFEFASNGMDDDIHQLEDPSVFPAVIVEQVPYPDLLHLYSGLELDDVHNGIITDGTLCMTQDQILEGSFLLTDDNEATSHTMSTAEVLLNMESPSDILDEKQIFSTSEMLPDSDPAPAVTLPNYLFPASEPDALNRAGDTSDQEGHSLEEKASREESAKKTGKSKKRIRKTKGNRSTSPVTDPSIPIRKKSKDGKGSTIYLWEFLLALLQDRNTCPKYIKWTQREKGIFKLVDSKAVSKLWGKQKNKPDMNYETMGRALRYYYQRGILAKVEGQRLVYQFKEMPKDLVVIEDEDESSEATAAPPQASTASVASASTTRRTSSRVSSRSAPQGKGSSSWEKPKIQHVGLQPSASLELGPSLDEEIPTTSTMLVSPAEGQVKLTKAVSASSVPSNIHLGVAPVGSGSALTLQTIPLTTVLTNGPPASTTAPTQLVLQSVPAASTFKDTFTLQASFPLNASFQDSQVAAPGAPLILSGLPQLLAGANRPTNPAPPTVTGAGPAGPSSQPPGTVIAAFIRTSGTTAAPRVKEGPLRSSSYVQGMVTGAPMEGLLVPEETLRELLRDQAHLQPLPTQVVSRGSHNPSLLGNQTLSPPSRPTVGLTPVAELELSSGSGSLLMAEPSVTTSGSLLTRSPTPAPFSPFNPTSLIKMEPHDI
Outline: as §1

[15] = biological target: T9, ELK4 (Homo sapiens, UniProt P28324-2 1-405); details: protein: recombinant; tags: N-terminal GST; dsDNA, one strand shown
T9 sequence: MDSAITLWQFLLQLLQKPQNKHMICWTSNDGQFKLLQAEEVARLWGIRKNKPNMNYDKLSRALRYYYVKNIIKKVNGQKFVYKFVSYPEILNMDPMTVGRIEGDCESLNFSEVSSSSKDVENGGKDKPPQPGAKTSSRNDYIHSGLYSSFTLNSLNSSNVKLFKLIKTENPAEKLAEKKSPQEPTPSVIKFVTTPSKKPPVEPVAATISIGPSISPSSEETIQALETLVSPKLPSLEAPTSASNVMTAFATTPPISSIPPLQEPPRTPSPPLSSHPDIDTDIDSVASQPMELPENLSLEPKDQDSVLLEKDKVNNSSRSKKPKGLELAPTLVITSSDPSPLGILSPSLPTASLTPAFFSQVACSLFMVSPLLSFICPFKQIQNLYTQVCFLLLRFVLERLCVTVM
Outline: as §1

[16] = biological target: T10, ETV2 (Homo sapiens, UniProt O00321 1-342); details: protein: recombinant; tags: N-terminal GST; dsDNA, one strand shown
T10 sequence: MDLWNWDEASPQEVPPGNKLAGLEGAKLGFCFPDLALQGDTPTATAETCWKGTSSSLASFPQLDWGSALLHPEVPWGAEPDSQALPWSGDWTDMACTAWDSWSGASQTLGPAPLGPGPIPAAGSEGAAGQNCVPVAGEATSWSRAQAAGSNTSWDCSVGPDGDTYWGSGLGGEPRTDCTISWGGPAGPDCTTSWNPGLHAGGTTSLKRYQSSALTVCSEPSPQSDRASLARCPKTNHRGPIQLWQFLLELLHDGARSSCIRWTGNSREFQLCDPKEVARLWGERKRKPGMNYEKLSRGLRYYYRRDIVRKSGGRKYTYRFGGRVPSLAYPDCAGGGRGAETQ
Outline: as §1

[17] = biological target: T11, ELF3 (Homo sapiens, UniProt P78545 1-371); details: protein: recombinant; tags: N-terminal GST; dsDNA, one strand shown
T11 sequence: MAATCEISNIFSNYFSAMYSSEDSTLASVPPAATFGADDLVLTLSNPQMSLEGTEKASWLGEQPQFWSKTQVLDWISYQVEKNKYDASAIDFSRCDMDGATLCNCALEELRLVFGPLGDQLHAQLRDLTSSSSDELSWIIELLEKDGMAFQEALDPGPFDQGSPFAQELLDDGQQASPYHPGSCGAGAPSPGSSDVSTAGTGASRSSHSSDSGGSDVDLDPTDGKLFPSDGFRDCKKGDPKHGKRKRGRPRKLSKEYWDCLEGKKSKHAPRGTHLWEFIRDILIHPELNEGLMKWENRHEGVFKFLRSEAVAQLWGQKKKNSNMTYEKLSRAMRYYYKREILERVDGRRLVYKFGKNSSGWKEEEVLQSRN
Outline: as §1

[18] = biological target: CRX (Homo sapiens, UniProt O43186 1-299); details: protein: recombinant; tags: N-terminal GST; dsDNA, one strand shown
Sequence of CRX (O43186 whole entry): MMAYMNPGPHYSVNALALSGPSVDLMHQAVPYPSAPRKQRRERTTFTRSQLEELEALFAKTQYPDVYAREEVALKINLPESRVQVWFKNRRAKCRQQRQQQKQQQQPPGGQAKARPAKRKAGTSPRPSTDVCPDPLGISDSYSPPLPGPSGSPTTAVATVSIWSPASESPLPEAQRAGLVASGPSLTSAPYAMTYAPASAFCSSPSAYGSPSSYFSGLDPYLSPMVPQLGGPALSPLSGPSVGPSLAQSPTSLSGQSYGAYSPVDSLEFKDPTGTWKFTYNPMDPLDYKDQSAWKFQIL
Outline: as §1

[19] = biological target: ETV1 (Homo sapiens, UniProt P50549 1-477); details: protein: recombinant; tags: N-terminal GST; dsDNA, one strand shown
Sequence of ETV1 (P50549 whole entry): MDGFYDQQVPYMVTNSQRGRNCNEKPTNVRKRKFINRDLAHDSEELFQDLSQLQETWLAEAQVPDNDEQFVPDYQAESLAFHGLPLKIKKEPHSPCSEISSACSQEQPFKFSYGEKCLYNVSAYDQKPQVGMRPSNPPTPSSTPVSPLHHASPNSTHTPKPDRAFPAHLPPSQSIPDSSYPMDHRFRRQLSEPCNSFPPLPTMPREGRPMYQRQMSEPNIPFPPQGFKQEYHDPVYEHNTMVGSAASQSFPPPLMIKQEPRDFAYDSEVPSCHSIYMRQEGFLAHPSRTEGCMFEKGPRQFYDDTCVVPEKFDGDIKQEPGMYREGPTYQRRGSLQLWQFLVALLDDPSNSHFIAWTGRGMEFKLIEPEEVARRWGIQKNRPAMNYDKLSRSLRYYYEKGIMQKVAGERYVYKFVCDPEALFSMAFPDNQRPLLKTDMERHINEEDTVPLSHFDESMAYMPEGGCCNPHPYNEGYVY
Outline: as §1

## AAGTTA
[1]
  binding signal: 1.25 fold enrichment (6-mer frequency, TF over GST control)
[2]
  binding signal: 1.26 fold enrichment (6-mer frequency, TF over GST control)
[3]
  binding signal: 1.19 fold enrichment (6-mer frequency, TF over GST control)
[4]
  binding signal: 1.27 fold enrichment (6-mer frequency, TF over GST control)
[5]
  binding signal: 1.27 fold enrichment (6-mer frequency, TF over GST control)
[6]
  binding signal: 1.24 fold enrichment (6-mer frequency, TF over GST control)
[7]
  binding signal: 1.24 fold enrichment (6-mer frequency, TF over GST control)
[8]
  binding signal: 1.12 fold enrichment (6-mer frequency, TF over GST control)
[9]
  binding signal: 1.23 fold enrichment (6-mer frequency, TF over GST control)
[10]
  binding signal: 1.15 fold enrichment (6-mer frequency, TF over GST control)
[11]
  binding signal: 1.26 fold enrichment (6-mer frequency, TF over GST control)
[12]
  binding signal: 1.09 fold enrichment (6-mer frequency, TF over GST control)
[13]
  binding signal: 1.27 fold enrichment (6-mer frequency, TF over GST control)
[14]
  binding signal: 1.28 fold enrichment (6-mer frequency, TF over GST control)
[15]
  binding signal: 1.19 fold enrichment (6-mer frequency, TF over GST control)
[16]
  binding signal: 1.27 fold enrichment (6-mer frequency, TF over GST control)
[17]
  binding signal: 1.15 fold enrichment (6-mer frequency, TF over GST control)
[18]
  binding signal: 1.26 fold enrichment (6-mer frequency, TF over GST control)
[19]
  binding signal: 1.23 fold enrichment (6-mer frequency, TF over GST control)
